These results are taken from paper PMC8384837, “Expanding the binding specificity for RNA recognition by a PUF domain”.

Common to all, as to test: yeast three-hybrid, YBZ-1, SC-Leu-His + 0.5 mM 3-AT, 4 days
Holding throughout (details): tags: N-Gal4 AD-HA kept; label: inside an RPR1-promoter hybrid RNA with tandem MS2 sites; ssRNA

In experiment [1] the target is PUM1 PUF domain R8-GFK (Homo sapiens, UniProt Q14671 828-1176, N1122G;Y1123F;Q1126K). Put shortly: (§1)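 A centromeric plasmid in strain YBZ-1 co-expressed Pumilio-1 PUF domain libraries, randomized at the three base-contacting residues of each repeat, with matching RNA elements; the strain carries a LexA–MS2 coat fusion and a HIS3 reporter. After four days on SC-Leu (input) or SC-Leu-His + 0.5 mM 3-AT (selection), the repeat regions were PCR-amplified and Illumina-sequenced. The interaction score is the log change in variant frequency from input to selection, using log2 and a pseudocount of 1 where absent.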

The target in experiment [2] is T1, PUM1 PUF domain R6-HFV (Homo sapiens, UniProt Q14671 828-1176, N1043H;Y1044F;Q1047V).
T1 sequence: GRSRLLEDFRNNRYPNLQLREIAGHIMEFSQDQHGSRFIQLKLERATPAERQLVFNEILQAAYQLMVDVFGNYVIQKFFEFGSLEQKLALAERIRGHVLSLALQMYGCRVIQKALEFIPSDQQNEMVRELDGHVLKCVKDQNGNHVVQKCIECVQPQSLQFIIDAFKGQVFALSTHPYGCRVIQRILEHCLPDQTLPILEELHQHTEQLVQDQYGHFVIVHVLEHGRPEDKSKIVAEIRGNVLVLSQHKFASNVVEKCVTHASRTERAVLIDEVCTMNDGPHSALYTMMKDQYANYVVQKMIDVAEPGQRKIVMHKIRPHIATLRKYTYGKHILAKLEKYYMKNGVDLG
Put shortly: as §1

Experiment [3] has as its target PUM1 PUF domain R5-RFI (Homo sapiens, UniProt Q14671 828-1176, C1007R;R1008F;Q1011I). The method, boiled down: as §1
For experiment [4], the target named is PUM1 PUF domain R4-VMC (Homo sapiens, UniProt Q14671 828-1176, N971V;H972M;Q975C). Put shortly:
as §1

In experiment [5] the target is PUM1 PUF domain R2-AWH (Homo sapiens, UniProt Q14671 828-1176, N899A;Y900W;Q903H). Put shortly:
as §1

Experiment [6] addresses PUM1 PUF domain R2-LFA (Homo sapiens, UniProt Q14671 828-1176, N899L;Y900F;Q903A). The method, boiled down:
as §1

The target of experiment [7] is PUM1 PUF domain R4-VNV (Homo sapiens, UniProt Q14671 828-1176, N971V;H972N;Q975V). Put shortly: as §1
In experiment [8] the target is PUM1 PUF domain R1-KAV (Homo sapiens, UniProt Q14671 828-1176, S863K;R864A;Q867V). The method, boiled down: as §1
The target of experiment [9] is T2, PUM1 PUF domain R6-VYH (Homo sapiens, UniProt Q14671 828-1176, N1043V;Q1047H).
T2 sequence: T1 sequence with H216V, F217Y, V220H
Put shortly:
as §1

Numbering of substitutions follows the chain as printed.

Take “GGCUAGAACUAGUGGAUCCCCCGGCGCCCGGCGGCUCGAGCCCGGGUAAGCGUAAAUAGUCUGCAUGCCGCCGGGCGCCAUGCCUGCAGGUCGACUCUAGAAAACAUG”: in experiment [1], the binding signal was 3.45 log2 enrichment (interaction score).
Take “GGCUAGAACUAGUGGAUCCCCCGGCGCCCGGCGGCUCGAGCCCGGGUAAGUGUAAAUAGUCUGCAUGCCGCCGGGCGCCAUGCCUGCAGGUCGACUCUAGAAAACAUG”: the results for the binding signal in [2], in experiment [3] and in [4] were 2.51 log2 enrichment (interaction score), 3.37 log2 enrichment (interaction score) and 2.72 log2 enrichment (interaction score), respectively.
For the sequence “GGCUAGAACUAGUGGAUCCCCCGGCGCCCGGCGGCUCGAGCCCGGGUAAGUGUAAAAAGUCUGCAUGCCGCCGGGCGCCAUGCCUGCAGGUCGACUCUAGAAAACAUG”, the binding signal in [5] is 2.3 log2 enrichment (interaction score); in experiment [6], 3.68 log2 enrichment (interaction score).
As to “GGCUAGAACUAGUGGAUCCCCCGGCGCCCGGCGGCUCGAGCCCGGGUAAGUGUGAAUAGUCUGCAUGCCGCCGGGCGCCAUGCCUGCAGGUCGACUCUAGAAAACAUG”, the binding signal in experiment [3] is 3.33 log2 enrichment (interaction score).
In the case of “GGCUAGAACUAGUGGAUCCCCCGGCGCCCGGCGGCUCGAGCCCGGGUAAGUGUACAUAGUCUGCAUGCCGCCGGGCGCCAUGCCUGCAGGUCGACUCUAGAAAACAUG”, the binding signal in experiment [4] is 2.94 log2 enrichment (interaction score); in experiment [7] it was 2.33 log2 enrichment (interaction score).
With “GGCUAGAACUAGUGGAUCCCCCGGCGCCCGGCGGCUCGAGCCCGGGUAAGUGUAAAUUGUCUGCAUGCCGCCGGGCGCCAUGCCUGCAGGUCGACUCUAGAAAACAUG”, the binding signal in [8] is 2.36 log2 enrichment (interaction score).
In the case of “GGCUAGAACUAGUGGAUCCCCCGGCGCCCGGCGGCUCGAGCCCGGGUAAGUGAAAAUAGUCUGCAUGCCGCCGGGCGCCAUGCCUGCAGGUCGACUCUAGAAAACAUG”, the binding signal in experiment [9] was 5.62 log2 enrichment (interaction score).
